Active and inactive are the calls of the source.
Assay: PSAC antagonists in infected red cells, primary screen, cell-based, P. falciparum Indochina, OD700, 2 h (AID 1155);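 further: lysis reports solute entry through the parasite surface anion channel PSAC; channel blockers reduce lysis of infected cells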
Details: P. falciparum Indochina infected erythrocytes, osmotic lysis OD700; higher = more signal, called active from +8 up or from −8 down

z-score, inactive:
C=C(CCCC)/C(=C/C[C@H](OC(C)=O)c1ccc(OCCO)cc1)c1cc(C(=O)OC)ccc1OC 7.58
COc1ccc([Si](C)(C)[C@H]2[C@H](CC(=O)N3CCC[C@H]3CO)O[C@@]3(C(=O)N(Cc4ccc(N5CCC5=O)cc4)c4ccccc43)[C@@H]2C)cc1 1.8
[N-]=[N+]=NCc1ccccc1[C@@H]1OC(c2ccc(OCCCO)cc2)=N[C@]1(Cc1ccccc1N=[N+]=[N-])C(=O)NCCN1CCOCC1 2.41
O=C1C[C@@](C(=O)NCC(F)(F)F)(c2ccc([N+](=O)[O-])cc2)[C@@H](c2ccc(CO)cc2)N1CC12CC3CC(CC(C3)C1)C2 0.525

Assay: osmotic lysis modulators in infected erythrocytes, primary screen, PSAC antagonist project, cell-based, P. falciparum Indochina, OD700, 3 h (AID 1156)
Details: higher = more signal, called active from +8 up or from −8 down

z-score, inactive:
C=CCC(OC(C)=O)[C@@H]1[C@@H](N(Cc2cc3ccccc3o2)C(=O)c2ccc(-c3ccccc3)cc2)c2cc(OCCCO)ccc2N1C(=O)Cc1ccc(OC)cc1 (stereo partly specified) 0.365
COCC(=C=CC[C@@H](O)c1ccc(OCCO)cc1)CCO 1.32
CC(C)(C)OC(=O)CC[C@]12N=C(c3ccc(OCCCO)cc3)O[C@H]1c1ccccc1N(Cc1ccccc1)C2=O 4.42
O=C1OCCC/C=C\[C@H]2OC34C=CCN(c5ccc6ccccc6c5)C(=O)[C@H]3N(CCCO)C(=O)[C@@H]4C12 (stereo partly specified) -0.276
C=C/C=C/[C@@H]1C(=C)CN([C@@H](Cc2ccccc2)C(=O)OC)[C@H]1[C@@H](O)Cc1ccccc1 -0.41
O=C1NC(=O)C2C1C=CC(C(O)c1ccccn1)N2Nc1ccc(Cl)cc1Cl (stereo unspecified) -0.343
CC(C)C[C@@H]1NC(=O)CNC(=O)[C@@]23C(=O)N[C@@H](Cc4ccccc4)C2[C@H](C)[C@@]2(C)O[C@H]2C3/C=C/C/C=C\CNC1=O (stereo partly specified) 0.183
CCOC(=O)C1=C[C@@H](c2ccccc2)N(S(=O)(=O)c2ccc(C)cc2)[C@H]1c1ccccc1 -0.657
[N-]=[N+]=NCc1ccccc1C[C@]1(C(=O)N2CCOCC2)COC(c2ccc(OCCCO)cc2)=N1 3.85
COCCOC(=O)N1C(=O)[C@@]2(c3cc(C#Cc4ccc(OC)cc4)ccc31)[C@H](C(=O)NC[C@H](O)c1ccccc1)[C@H]1C(=O)O[C@H](c3ccccc3)[C@H](c3ccccc3)N1[C@@H]2c1ccc(OCCO)cc1 -0.191
COCCOC(=O)N1C(=O)[C@@]2(c3cc(C#CCC(C(=O)OC)C(=O)OC)ccc31)[C@H](c1ccc(OCCO)cc1)N1[C@H](c3ccccc3)[C@H](c3ccccc3)OC(=O)[C@H]1[C@@H]2C(=O)Nc1nc2ccccc2s1 0.924
COCCOC(=O)N1C(=O)[C@@]2(c3cc(C#CCNC(N)=O)ccc31)[C@H](c1ccc(O)cc1)N1[C@H](c3ccccc3)[C@H](c3ccccc3)OC(=O)[C@H]1[C@@H]2C(=O)N1CCN(c2ncccn2)CC1 0.528
COc1cc(C(O)C2C=CC3C(=O)N(Cc4ccccc4)C(=O)C3N2n2cnnc2)cc(OC)c1OC (stereo unspecified) -0.666
CCCCC=C[C@@H](NC(=O)c1ccccc1)c1ccccc1 0.893
COc1ccc([Si](C)(C)[C@@H]2[C@@H](CC(=O)N3Cc4ccccc4C[C@H]3CO)O[C@]3(C(=O)N(c4ccccc4)c4ccccc43)[C@H]2C)cc1 0.168
CCOC(=O)C1=CCC(c2ccccc2)N(S(=O)(=O)c2ccc([N+](=O)[O-])cc2)C1 (stereo unspecified) 1.4
[N-]=[N+]=NCc1ccccc1[C@@H]1OC(c2ccc(OCCCO)cc2)=N[C@]1(Cc1ccccc1N=[N+]=[N-])C(=O)N1CCCCC1 1.15
C=CCN1C(=O)[C@]2(O[C@H](CCO)[C@@H]([Si](C)(C)c3ccc(OC)cc3)[C@@H]2C)c2cc(N3C(=O)COc4ccccc43)ccc21 -0.398
COCCCNC(=O)[C@@]1(c2ccc([N+](=O)[O-])cc2)CC(=O)N(CC23CC4CC(CC(C4)C2)C3)[C@@H]1c1ccc(CO)cc1I 2.5
CC(C)OC(=O)CC(=O)CC(O)c1ccc([N+](=O)[O-])cc1 (stereo unspecified) 0.0451
CCOC(=O)C1=CCC(c2ccco2)N(S(=O)(=O)c2ccc(C)cc2)C1 (stereo unspecified) 0.252
[N-]=[N+]=Nc1ccccc1[C@@H]1OC(c2ccc(OCCCO)cc2)=N[C@]1(Cc1ccccc1)C(=O)NCc1ccccc1 3.08

Source: PubChem BioAssay
